# ALDH1A1 block: ALDH1A1 (human) enzyme inhibition. AID 1030. hit rate 7.3% among 220,000. Purified ALDH1A1, NADH fluorescence, propionaldehyde substrate. P00352. Potency, µM (top dose mostly 75.3 µM), inactives show top-dose activity, negative = inhibition, most hits filed as inhibitors;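 also: potency is read from the fitted curve at half-maximal effect; plate controls were no enzyme wells and a reference inhibitor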
# Target sequence (P00352 whole entry, looked up): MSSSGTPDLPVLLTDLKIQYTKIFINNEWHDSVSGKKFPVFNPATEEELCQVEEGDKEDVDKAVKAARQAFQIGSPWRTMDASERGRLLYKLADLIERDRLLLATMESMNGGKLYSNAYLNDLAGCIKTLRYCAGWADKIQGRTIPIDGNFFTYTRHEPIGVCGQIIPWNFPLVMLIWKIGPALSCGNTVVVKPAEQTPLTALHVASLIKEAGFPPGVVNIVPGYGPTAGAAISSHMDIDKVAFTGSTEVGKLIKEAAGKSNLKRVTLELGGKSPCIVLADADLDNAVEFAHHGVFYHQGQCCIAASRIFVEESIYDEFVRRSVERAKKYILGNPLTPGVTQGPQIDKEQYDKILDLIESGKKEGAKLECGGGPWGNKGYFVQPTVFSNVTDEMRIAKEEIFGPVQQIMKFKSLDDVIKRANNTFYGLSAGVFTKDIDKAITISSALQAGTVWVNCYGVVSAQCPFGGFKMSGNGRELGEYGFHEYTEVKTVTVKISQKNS
# HPGD block: blocks human HPGD enzyme activity | P15428 | purified HPGD, NADH fluorescence kinetic, PGE2 substrate | Potency, µM, inactives show at the highest dose activity change, negative = inhibition, hits mostly inhibitors | hit rate 4.3% among 150,000; also: potency is read from the fitted curve at half-maximal effect
#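 NADH formation kinetics: reaction with 30 uM PGE2 and 1 mM NAD+ (final), 20 nM enzyme, Tris-HCl pH 8 with Tween 20, after 15 min compound preincubation at room temperature. Fluorescence change, last versus first of five reads.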
# PNC inhibitor: blocks assembly of the perinucleolar compartment; activity change (PNC), negative = inhibition, % at 10 µM; hit rate 3.1% among 140,000; AID 2417; PC3M PTB-GFP, PNC prevalence imaging, 16 h; stronger effect = lower value;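 active = readout at or below -70, meaning at least 70% loss of cells showing the perinucleolar compartment, a nuclear body marking cancer cells; inconclusive = readout between -30 and a set limit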;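 also: plate controls were DMSO wells for no effect and camptothecin positive control wells for full effect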
#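 Compounds are pinned in duplicate onto adhered PC3M cells stably expressing GFP-tagged PTB and incubated 16 h at 37 C. Cells are then fixed, nuclei stained with Hoechst, and PNC-positive cells counted.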
# Starred values were filed as active, the others as inactive; u = inconclusive; x = no result given; [ ] = another dose, or the depositor's remark. Shown are actives, neighbours in structure and some others; about 11% of the full set was active somewhere. Unless noted, calls follow the shape of the dose curve; as a rule, active = well fitted inhibition curve with a large enough effect (not every such curve was filed as active); inconclusive = small, poorly fitted or top-dose-only effect, or another doubt; inactive = no such curve, though single readings can be large or run the other way. Unless noted, % is scaled to controls: 0 for no effect and ±100 for the full control effect.
SMILES,ALDH1A1 block,HPGD block,PNC inhibitor
CCC(=O)n1nc(-c2ccccc2)nc1SCC(=O)Nc1ccc(C)cc1,-1%,7.9µM*,72
N#Cc1c(NC(=O)c2ccccc2)sc2c1CCCCC2,u,u,36
COc1ccc(CCNC(=O)c2ccncc2)cc1OC,4%,-9%,31
CCCC(C)NC(=O)c1ccc(F)cc1 (centres undefined),40µM*,u,-82*
C=CCn1c(O)c(N=NC(=O)c2ccc3c(c2)OCO3)c2ccccc21,u,-2%,8
O=C(Nc1ccc(N2CCCC2)c(Cl)c1)c1ccccc1[N+](=O)[O-],u,-24%,28
CCCCCCN(C(=O)CCCCCN1C(=O)NC(C2CC2)C(C(=O)OCc2ccccc2)=C1C)C(C(=O)NCCCC)c1ccc(OCC(=O)OC)c(C(=O)OC)c1 (centres undefined),13µM*,-17%,x
O=C(CN1CCOCC1)Nc1ccc(OCc2ccccc2)cc1,13µM*,-15%,6
Cn1c2ccccc2c2cc(C(=O)NNS(=O)(=O)c3ccc(F)cc3)sc21,u,u,-88*
O=C(CCc1nnc(-c2ccc3c(c2)OCO3)o1)N1CCC(c2ccc(F)cc2)C1 (centres undefined),-3%,x,x
CC(C)c1ccc(C2CC(=O)c3cnc(N4CCc5ccccc5C4)nc3C2)cc1 (centres undefined),-10%,-20%,48
Cc1noc2ncnc(N3CCN(c4ccc(F)cc4)CC3)c12,7%,x,x
C[C@H](NC(=O)c1nc[nH]c1C(=O)NC1CCN(C(=O)OC(C)(C)C)CC1)C(=O)OCc1ccccc1,5%,x,x
COc1ccc(C(=O)C2C3C4COC(O4)C(=O)C3C3C=Cc4ccccc4N32)c(OC)c1 (centres undefined),u,-20%,x
COC(=O)c1ccc(CNC(=O)COC(=O)CCC2CCCC2)cc1,-13%,-21%,11
COc1ccc(-c2n[nH]c(C)c2-c2cnn(-c3ccccc3)c2)c(O)c1C,9%,-12%,-11
CC(C)Cc1csc(NC(=O)c2ccccc2Cl)c1C(=O)O,u,14µM*,-13
Cc1cccc(NC(c2ccc(O)cc2)c2ccc3ccc(C)nc3c2O)n1 (centres undefined),7.9µM*,18µM*,-16
CCOC(=O)c1c(-c2ccc(C)o2)csc1NC(=O)COC(=O)c1cccs1,14µM*,22µM*,u
CC(C)(C)OC(=O)N1CC=C2C(C#N)=C(N)C(C#N)(C#N)C(c3cccs3)C2C1 (centres undefined),u,u,3
CC(C)(C)CC(=O)NCc1ccc(F)cc1,14%,22µM*,-17
Cc1cccc(NS(=O)(=O)c2ccc(NC(=O)CN(c3cc([N+](=O)[O-])ccc3C)S(C)(=O)=O)cc2)c1,12%,-6%,-113*
COc1ccc(-n2c(CNC(=O)c3cc(OC)c(OC)c(OC)c3)n[nH]c2=S)cc1,-6%,-17%,-12
Cc1cc(C)n2nc(-c3ccsc3-n3c(C)ccc3C)cc2n1,-9%,-10%,12
CCCCCCCCCCS(=O)(=O)N/N=C/c1ccccc1OC,u,-15%,-7
SMILES,ALDH1A1 block,HPGD block,PNC inhibitor
COc1cc(N(C)C)c([N+](=O)[O-])cc1C(=O)N1CCN(Cc2ccccc2)CC1,10µM*,x,x
C/C(=N\Nc1ncc(Cl)cc1Cl)c1ccccn1,-15%,x,x
CCC(=O)N1CCN(c2ccc(NC(=O)c3cc4ccccc4o3)cc2Cl)CC1,-1%,-16%,u
CCC(=O)N1CCN(c2ccccc2NC(=O)Cc2ccc(Cl)cc2)CC1,-6%,-12%,u
CCCCCCNS(=O)(=O)c1nc2nc(C)cc(C)n2n1,-2%,-3%,-15
CC1CN(C(=S)SCCN2C(=O)CCC2=O)CC(C)O1 (centres undefined),-9%,x,x
CN1C(=O)C(=O)N(CC(=O)N2CCc3ccccc32)C1=O,-3%,-20%,20
Cc1cccc(C2=N[C@@H](CC(C)C)CO2)c1,0%[120 µM],-7%,x
Cc1ccc(C(C)C)c(OCc2ccc(C(=O)N/N=C/c3ccc(O)cc3O)cc2)c1,4%,-13%,-89*
CCN(Cc1ccc(OC)c(F)c1)C(=O)CCl,0.35µM*,x,x
Cc1cc(C(F)(F)F)n(-c2nc(C(=O)N/N=C/c3ccc(F)cc3)cs2)n1,u,28µM*,-106*
CC1CCCN(C(=O)CSc2nnc(-c3ccncc3)n2C)C1 (centres undefined),14%,x,x
Fc1ccc(C[n+]2csc3ccccc32)cc1,4µM*,10µM*,17
CCOC(=O)c1ccc(NCC(O)COc2ccccc2)cc1 (centres undefined),5%,-4%,-119*
N/C(=N\OC(=O)C1CCCCC1)c1ccccn1,-2%,-13%,54
COc1ccccc1C1(O)CC2CCC(C1)N2S(=O)(=O)c1ccc(C(C)=O)cc1 (centres undefined),u,-4%,35
O=C(NCCCc1ccccc1)N1CCOCC1,11%,x,x
S=c1nc(-c2ccco2)[nH][nH]1,25µM*,22µM*,16
c1ccc(-c2nc(-c3cccs3)c(NC3CCCCC3)o2)cc1,2%,-10%,x
CN(C)Cc1cc(C(C)(C)C)ccc1-c1ccc(C(C)(C)C)cc1CN(C)C,4%[13.5 µM],-2%,x
O=C(O)c1ccc(-n2c(-c3ccccc3)n[nH]c2=S)cc1,u,-18%,-15
CCNc1ccc(Br)cc(C(=O)/C=C/c2ccc(Cl)cc2Cl)c1=O,u,22µM*,-100*
CCC(C)n1c(SCc2ccc([N+](=O)[O-])cc2)nc2ccsc2c1=O (centres undefined),7%,-4%,-119*
Cc1ccc(Cn2nnc3c(=O)[nH]c(C4CCCN(S(=O)(=O)c5ccccc5)C4)nc32)cc1 (centres undefined),-9%,-14%,12
CCOc1cc(C=C(C(=O)OC)C(=O)OC)ccc1OCc1ccc([N+](=O)[O-])cc1,-3%,-12%,12
SMILES,ALDH1A1 block,HPGD block,PNC inhibitor
COc1ccc2c(c1)c(=O)cc(C)n2CC(=O)NCc1ccco1,-4%,u,-12
O=Cc1ccc(-n2cc(C=O)c3ccccc32)cc1,11µM*,x,x
C=CCn1c(SCC(=O)NCC)nnc1-c1cc2c(s1)CCC(CC)C2 (centres undefined),u,-12%,u
COc1ccccc1N1CCN(C(=O)c2ccc3nc(-c4ccco4)c(-c4ccco4)nc3c2)CC1,13µM*,-17%,23
CCC(=O)N=c1ccn(C2=Nc3ccccc3NC2=C(C#N)C#N)cc1,0%,x,x
O=C(Nc1ccc(N2CCCCC2)c(Cl)c1)c1ccc2c(c1)OCCO2,u,-11%,16
O=C(NC1CCCC1)C1CCC(CNS(=O)(=O)c2cccs2)CC1 (centres undefined),22µM*,22µM*,4
CSc1ccc(S(=O)(=O)Nc2ccc(S(=O)(=O)Nc3ccc(C)cc3)cc2)cc1,8.9µM*,-6%,19
CC(O)CNc1ccc(-c2nn(C)c(=O)c3ccccc23)cc1[N+](=O)[O-] (centres undefined),7.9µM*,x,x
CC(C)[C@@H](C(=O)N1CCNCC1)n1cc(CCO)nn1,-2%,x,x
COc1ccc(/C=N/NC(=O)CCn2cnc(-c3ccccc3)c2-c2ccccc2)cc1OC,28µM*,-7%,u

# Compound activity deposited in PubChem BioAssay by National Center for Advancing Translational Sciences (NCATS).
